Screening data from PubChem.
Compounds with a hit are over-represented: about 0.49% of the library has one in this group of screens.
Anesthetic bind: qHTS Assay for Identification of Novel General Anesthetics. 0.074% of 350,000 active. Ferritin light chain (Equus caballus), P02791. Potency, µM (series often up to 77.5 µM), most hits filed as inhibitors. apoferritin/1-aminoanthracene competitive binding, fluorescence. AID 485281, 2010; note: nearly all actives have a fitted effect of over 20% in size
Target sequence (P02791 2-175 limits assumed): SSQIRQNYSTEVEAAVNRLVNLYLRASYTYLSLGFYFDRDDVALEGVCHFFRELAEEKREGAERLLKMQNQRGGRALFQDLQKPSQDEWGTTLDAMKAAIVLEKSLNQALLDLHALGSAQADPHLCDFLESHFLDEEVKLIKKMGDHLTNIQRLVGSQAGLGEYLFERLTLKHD
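10 uM apoferritin + 50% sat. 1-AMA, PBS; cpd 10 min RT; Ex380/Em535 endpoint; normalized to free probe vs complex; 4-param Hill fit; propofol titration as pos. ctrl.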
Vif-A3G inh: qHTS for Inhibitors of Vif-A3G Interactions: qHTS. Potency, µM (top dose mostly 46.1 µM), hits mostly inhibitors. 0.076% of 410,000 active. HeLa A3G-eYFP + Vif (tagged APOBEC3G with the HIV-1 protein that degrades it), YFP fluorescence, overnight. AID 602310, 2012; note: nearly all actives have a fitted effect of over 60% in size
Target sequence (Q9HC16 whole entry, looked up): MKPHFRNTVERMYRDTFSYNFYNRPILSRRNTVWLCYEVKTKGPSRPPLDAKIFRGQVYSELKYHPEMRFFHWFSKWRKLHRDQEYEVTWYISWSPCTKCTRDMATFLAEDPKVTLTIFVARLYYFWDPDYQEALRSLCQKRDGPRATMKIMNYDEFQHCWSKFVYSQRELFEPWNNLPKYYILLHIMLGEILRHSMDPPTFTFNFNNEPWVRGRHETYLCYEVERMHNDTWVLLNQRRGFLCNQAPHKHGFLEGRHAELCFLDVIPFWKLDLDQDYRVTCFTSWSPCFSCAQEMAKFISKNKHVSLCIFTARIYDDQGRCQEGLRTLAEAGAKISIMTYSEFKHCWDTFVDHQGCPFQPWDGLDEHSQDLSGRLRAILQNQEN
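Read-out is eYFP fluorescence (Ex 488/Em 500-530) from Vif-expressing HeLa A3G-eYFP cells; more signal means A3G escaped Vif-mediated degradation. Cells plated overnight, compound pinned in, incubated overnight at 37 deg C.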
Epigenetic derep: Quantitative High-Throughput Screen for Regulators of Epigenetic Control; AID 1865, 2009; Potency, µM (doses to about 53.9 µM), most hits filed as activators; murine LDR cells, GFP reporter derepression, 30 h; 0.2% of 280,000 active; note: nearly all actives have a fitted effect of over 60% in size
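Reporter derepression read as number of fluorescent GFP-positive objects, 20-120 um in size, counted by laser-scanning cytometer. Mouse LDR line with an epigenetically silenced CMV-GFP locus; compound incubation 30 h, 37 C.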
LDHA block: qHTS assay for inhibitors of human lactate dehydrogenase. L-lactate dehydrogenase A chain (Homo sapiens), P00338. purified LDHA, NADH/diaphorase-resazurin fluorescence; active compounds read low. activity change, % (values are at about 110 or 230 µM). 0.15% of 480,000 active; in the data active = activity change below about -30%; inconclusive = mostly about -25% to -30%
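LDH5 2 nM; NADH 0.06 mM, pyruvate 0.2 mM; 200 mM Tris pH 7.4, EDTA, Tween-20; 5 min RT. Detection: diaphorase 0.133 mg/mL + resazurin 37 µM, fluorescence ex540/em590 at 0 and 20 min; normalized to enzyme-free and DMSO wells.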
Vif-A3F inh: qHTS for Inhibitors of Vif-A3F Interactions: qHTS; 0.2% of 390,000 active; Potency, µM (doses to about 46.1 µM); AID 602313, 2012; HeLa A3F-eYFP + Vif (tagged APOBEC3F with the HIV-1 protein that degrades it), YFP fluorescence increase; note: nearly all actives have a fitted effect of over 65% in size
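HeLa cells stably expressing A3F-eYFP plus Vif, plated and incubated overnight at 37 deg C, then exposed to compounds overnight at 37 deg C. Blocked degradation read as raised yellow fluorescence (Ex 488/Em 500-530).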
Large screens that a line does not name were inactive. Unless noted, calls come from the whole dose curve; as a rule, active = well fitted curve in the direction sought with a large enough effect; inconclusive = small, poorly fitted or top-dose-only effect, or another doubt; inactive = no such curve, though single readings can be large; an effect the other way counts as inactive or inconclusive.

CCOc1ccccc1NC(=O)Cn1c(=O)n(-c2ccc(F)cc2)c(=O)c2c3c(sc21)CN(C(C)=O)CC3	none
CN(/N=C/c1ccc(N(C)C)cc1)C1=NS(=O)(=O)c2ccccc21	Vif-A3G inh 4.47µM (no result: Epigenetic derep)
COc1ccccc1C(=O)N1CCN(C2CCN(Cc3ccccc3)CC2)CC1	none
CCn1cc(S(=O)(=O)NCc2ccc(OC)cc2)cn1	none (no result: Epigenetic derep)
Fc1ccc(Br)cc1C1C=C(c2ccc(Br)s2)Nc2ncnn21 (configuration not stated)	Vif-A3G inh inconclusive, Vif-A3F inh 22.4µM
Cc1ccc2cc(NC(=O)C3(C)CCN3CC(C)C)ccc2n1 (configuration not stated)	none (no result: Anesthetic bind, Epigenetic derep, Vif-A3F inh)
Cc1ccc(/C=C/c2ccc(N(C)C)cc2)[n+](C)c1	Vif-A3G inh 11.2µM, Vif-A3F inh inconclusive (no result: Epigenetic derep)
Cc1ccc2nc(/C(C#N)=C\c3ccc(N4CCOCC4)o3)[nH]c2c1	Vif-A3G inh inconclusive, Epigenetic derep 14.1µM
COc1ccccc1NS(=O)(=O)c1cc([N+](=O)[O-])ccc1N/N=C/c1sc(N2CCOCC2)nc1-c1ccccc1	Vif-A3G inh inconclusive, Epigenetic derep 2.82µM, Vif-A3F inh inconclusive
Cc1cccc(-c2nc3n(CC(=O)N4CCCCCC4)c(C)cc(=O)n3n2)c1	LDHA block -31 (no result: Anesthetic bind, Vif-A3G inh, Epigenetic derep, Vif-A3F inh)
CNC(CC(=O)O)C(=O)O (configuration not stated)	none (no result: Anesthetic bind, Vif-A3G inh, Vif-A3F inh)
CC1CCN(CCOCCOc2ccc(Cl)cc2Br)CC1	LDHA block -33.7
CC(C)C(=O)NC(=S)N(Cc1ccccc1)Cc1ccccc1	none
CCN1C(=O)/C(=C2/Sc3ccc(OC)cc3N2C)SC1=Nc1cccc(O)c1	Vif-A3G inh 10µM, Epigenetic derep inconclusive, Vif-A3F inh inconclusive
COc1ccccc1NS(=O)(=O)c1cc([N+](=O)[O-])ccc1N/N=C/c1c[nH]c2ccccc12	Anesthetic bind inconclusive, Vif-A3G inh 11.2µM, Epigenetic derep inconclusive, Vif-A3F inh 11.2µM
CCOC(=O)C(C)NC(=O)c1cn(-c2ccc(OC)cc2)c(=O)c2ccccc12 (configuration not stated)	none (no result: Epigenetic derep)
Cc1ccc(NC(=O)COC(=O)CN2CSCC2=O)cc1C	none
Cc1nn(C)c(C)c1CNCc1ccnc(N2CCOCC2)c1	none (no result: Anesthetic bind, Vif-A3G inh, Epigenetic derep, Vif-A3F inh)
N#C/C(=C/c1ccc(N2CCCCC2)cc1)c1cccc(F)c1	none
Cc1ccc(/C(C#N)=C\c2ccc(N3CCOCC3)o2)cc1	Vif-A3G inh inconclusive, Epigenetic derep inconclusive, Vif-A3F inh inconclusive
CN(C)c1ccc(/C=C2\SC(=S)N(Nc3ncc(C(F)(F)F)cc3Cl)C2=O)cc1	Vif-A3G inh inconclusive, Epigenetic derep 14µM, Vif-A3F inh 10µM
Cc1nonc1OC(C)CNc1ccc([N+](=O)[O-])cc1 (configuration not stated)	Anesthetic bind 31.6µM
Cc1cc(/C=C\c2ccc3cc(N(C)C)ccc3[n+]2C)c(C)n1-c1ccccc1	Vif-A3G inh 7.08µM, Vif-A3F inh 3.16µM
Cc1ccc2nc(/C(C#N)=C\c3ccc([N+](=O)[O-])o3)[nH]c2c1	Vif-A3G inh 6.31µM, Epigenetic derep 1µM, Vif-A3F inh inconclusive
O=Cc1s/c(=N\S(=O)(=O)c2ccccc2)n(CCCCl)c1Cl	Vif-A3G inh inconclusive, Epigenetic derep inconclusive, Vif-A3F inh 28µM
CCOc1ccccc1CN1CCC(O)CC1	none
CCC(=O)Nc1cccc(-c2nnc(SCC(=O)NCc3ccco3)n2C)c1	LDHA block -30.6
CCn1c2ccccc2c2cc(CN3CCN(S(=O)(=O)CC)CC3)ccc21	none (no result: Vif-A3G inh, LDHA block, Vif-A3F inh)
CCSC1=NSC2=NC(=O)/C(=C\c3coc4ccccc4c3=O)C(=N)N12	Vif-A3G inh inconclusive, Vif-A3F inh 25.1µM
COc1cc(/C=C2\SC(=S)N(Nc3ncc(C(F)(F)F)cc3Cl)C2=O)ccc1O	Anesthetic bind inconclusive, Vif-A3G inh inconclusive, Vif-A3F inh 22µM
CCc1ccc(NC(=O)Cn2c(=O)ccc3cc(S(=O)(=O)N4CCCC4)ccc32)cc1	Epigenetic derep inconclusive
O=C(CSc1ncnc2nc[nH]c12)Nc1ccccc1Cl	none (no result: Anesthetic bind, Vif-A3G inh, Epigenetic derep, Vif-A3F inh)
Cc1ccc2nc3sc(C(=O)Nc4ccc(N5CCOCC5)cc4)c(N)c3cc2c1	none (no result: Vif-A3G inh, LDHA block, Vif-A3F inh)
CCC(CO)[n+]1c(C)cc(/C=C2\Sc3ccccc3N2Cc2ccccc2)cc1C (configuration not stated)	Anesthetic bind inconclusive, Vif-A3G inh 12.6µM, Epigenetic derep inconclusive, Vif-A3F inh 11.2µM
C[C@@H]1C(=O)O[C@H]2[C@H](O)[C@@]34[C@H]5CC(C(C)(C)C)[C@]36[C@H](OC(=O)[C@H]6O)O[C@]4(C(=O)O5)[C@@]12O (some centres not stated)	none (no result: Vif-A3G inh, Epigenetic derep, LDHA block, Vif-A3F inh)
Cn1c(SCC(=O)NCc2ccco2)nnc1-c1cccc(NC(=O)c2ccccc2)c1	none (no result: Anesthetic bind, Epigenetic derep, Vif-A3F inh)
Cc1ccccc1Cn1c(=N)n(CC(=O)c2ccc([N+](=O)[O-])cc2)c2ccccc21	Vif-A3F inh 28.2µM
O=C(c1cccnc1)N1CCN(Cc2ccccc2Br)CC1	LDHA block -31.5
O=C(Nc1ccc(Oc2ccccc2)cc1)c1ccc(Cn2c(=O)[nH]c3ccsc3c2=O)cc1	none
COc1ccc(NS(=O)(=O)c2cc([N+](=O)[O-])ccc2N/N=C\c2c(C)[nH]c3ccccc23)cc1	Epigenetic derep 10µM, Vif-A3F inh inconclusive
COc1ccccc1C(=O)N1CCN(Cc2cccnc2)CC1	LDHA block -32.6 (no result: Epigenetic derep)
Cc1ccc(C)c2nc3sc(C(=O)N4CCOCC4)c(N)c3cc12	Vif-A3G inh 10µM, Vif-A3F inh inconclusive
CCCCCC[n+]1ccccc1/C=C/c1ccc(N(C)C)cc1	Vif-A3G inh inconclusive (no result: Anesthetic bind, Epigenetic derep, Vif-A3F inh)
COc1cccc(CNc2ccc(F)c(Cl)c2)c1	Anesthetic bind 8.91µM
CC1CCCCC1NC(=O)c1cc(S(=O)(=O)N2CCCCC2)ccc1N1CCOCC1 (configuration not stated)	none (no result: Anesthetic bind, Epigenetic derep)
CC(NC(=O)COC(=O)Cc1ccsc1)C1CC2CCC1C2 (configuration not stated)	Anesthetic bind 15.8µM
COc1ccc(/C=C2\SC(=S)N(CC3CCCO3)C2=O)cc1 (configuration not stated)	none
CCOC(=O)c1ccc(-c2c(-c3ccccc3OC)oc3ccccc23)cc1F	none (no result: Anesthetic bind, Epigenetic derep)
COc1cccc(/C=C/c2nc3ccccc3s2)c1OC(C)C	none (no result: Anesthetic bind, Vif-A3G inh, Epigenetic derep, Vif-A3F inh)
CC1CCN(CCCOc2ccc(Cl)cc2Br)CC1	none
CCC(=O)c1ccccc1OCCN1CCN(Cc2ccccc2)CC1	LDHA block -34
CC(C)N(CCNC(=O)c1nn(C)c(=O)c2ccccc12)C(C)C	none (no result: Anesthetic bind, Vif-A3G inh, Epigenetic derep, Vif-A3F inh)
